Measurements taken from PubChem BioAssay (EPA / NIEHS).
Records with an inconclusive call do not appear. Active and inactive are the calls of the source. The calls were made as follows, unless noted: active = hit-call score of the fitted dose curve at least 0.9, where 1 is the maximum; inconclusive = response in the unintended direction; inactive = score below 0.9.

System: not listed separately
Assay: CPHEA_Stoker_NIS_Cytotoxicity: Cytotoxicity Assessment for CPHEA's Radioactive Iodide Uptake (RAIU) Assay for Sodium/Iodide Symporter (NIS) Inhibition, Stoker and Laws Labs (AID 2283897);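 as to AC50: active means loss of ATP signal versus DMSO meaning cytotoxicity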
Settings: not given
Procedure, shortened: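 hNIS-HEK293T-EPA cells, human NIS expressed in HEK293T, treated 2 h with chemicals (0.001–100 uM, 0.5% final DMSO). ATP content read by CellTiter-Glo luminescence; loss of signal analysed relative to DMSO.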
With Cc1cccc(C)c1N the outcome was “inactive”. In the case of CC(C)(O)C(=O)Nc1ccc([N+](=O)[O-])c(C(F)(F)F)c1, the outcome is reported as “inactive”. In the case of ClC(Cl)=C(c1ccc(Cl)cc1)c1ccc(Cl)cc1, the outcome is reported as “inactive”. With CO/C=C(/C(=O)OC)c1ccccc1COc1cccc(C(F)(F)F)n1 the outcome was “inactive”. With CCSC(=O)N(CC)C1CCCCC1 the outcome was “inactive”. With ClC1=C(Cl)[C@]2(Cl)[C@@H]3[C@@H](Cl)[C@H]4O[C@H]4[C@@H]3C1(Cl)C2(Cl)Cl the outcome was “inactive”. With CCNc1nc(NC(C)C)nc(SC)n1 the outcome was “inactive”. In the case of NS(=O)(=O)C(F)(F)C(F)(F)C(F)(F)C(F)(F)C(F)(F)C(F)(F)C(F)(F)C(F)(F)F, the outcome is reported as “inactive”. With CCOP(=S)(OCC)SCSC(C)(C)C the outcome was “inactive”. With CCC(C)c1cc([N+](=O)[O-])cc([N+](=O)[O-])c1O (centres undefined) the outcome was “inactive”. In the case of O=S(=O)(O)C(F)(F)C(F)(F)C(F)(F)C(F)(F)C(F)(F)C(F)(F)F, the outcome is reported as “inactive”. For CC#Cc1cc(C)nc(Nc2ccccc2)n1, the outcome was “inactive”. In the case of ClC1=C(Cl)[C@]2(Cl)[C@@H]3[C@@H]4C[C@@H]([C@H]5O[C@@H]45)[C@@H]3[C@@]1(Cl)C2(Cl)Cl, the outcome is reported as “inactive”. For Oc1ccc(C(c2ccc(O)cc2)(C(F)(F)F)C(F)(F)F)cc1, the outcome was “inactive”. In the case of CCC(C)(c1ccc(O)cc1)c1ccc(O)cc1, the outcome is reported as “inactive”. In the case of Oc1c(Cl)c(Cl)c(Cl)c(Cl)c1Cl, the outcome is reported as “inactive”. In the case of c1ccc(-c2ccccc2)cc1, the outcome is reported as “inactive”. With CCC(=O)O[C@H]1CC[C@H]2[C@@H]3CCC4=CC(=O)CC[C@]4(C)[C@H]3CC[C@]12C the AC50 was 0.646 µM (active). In the case of CCCCCCCCCC[N+](C)(C)CCCCCCCCCC, the outcome is reported as “inactive”. In the case of CC(C)(c1ccccc1)c1ccc(O)cc1, the outcome is reported as “inactive”. With Cc1cc2c3c(c1)C(c1ccccc1)=N[C@@H](NC(=O)c1ccncc1)C(=O)N3CC2 the outcome was “inactive”. In the case of O=S(=O)(O)C(F)(F)C(F)(F)C(F)(F)C(F)(F)F, the outcome is reported as “inactive”. With Cc1ccccc1CO[C@@H]1C[C@@]2(C(C)C)CC[C@]1(C)O2 the outcome was “inactive”. For COc1ccc(O)c(C(C)(C)C)c1, the outcome was “inactive”. With O=C(O)C(F)(F)C(F)(F)C(F)(F)C(F)(F)C(F)(F)C(F)(F)C(F)(F)C(F)(F)C(F)(F)F the outcome was “inactive”. With O=C(O)C(F)(F)C(F)(F)C(F)(F)C(F)(F)C(F)(F)C(F)(F)C(F)(F)C(F)(F)F the outcome was “inactive”. In the case of CCOC(=O)C(O)(c1ccc(Cl)cc1)c1ccc(Cl)cc1, the outcome is reported as “inactive”. With O=NN(c1ccccc1)c1ccccc1 the outcome was “inactive”.

Read-out: not listed separately
Assay: CEETOX_H295R_11DCORT_noMTC: CeeTox H295R High-throughput Steroidogenesis Assay for 11-Deoxycortisol (11DCORT), maximum tolerated concentration (MTC) filtered results only (AID 2283911; active = hit-call score of the fitted dose curve at least 0.9, where 1 is the maximum; inactive = score below 0.9)
Settings: actives raise or lower the signal
Procedure, shortened: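 H295R, OECD 456-based; 10 uM forskolin 48 h → compound (0.1% DMSO) 48 h → medium extracted, 11DCORT by LC-MS/MS. Gain/loss vs DMSO control, all concentrations kept regardless of MTT viability.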
With Oc1c(Cl)c(Cl)c(Cl)c(Cl)c1Cl the outcome was “inactive”. With O=C(O)C(F)(F)C(F)(F)C(F)(F)C(F)(F)C(F)(F)C(F)(F)C(F)(F)C(F)(F)C(F)(F)F the outcome was “inactive”. With CCCCCCOC(=O)c1ccccc1C(=O)OCCCCCC the outcome was “inactive”.

Read-out: not listed separately
Assay: CEETOX_H295R_OHPREG_noMTC: CeeTox H295R High-throughput Steroidogenesis Assay for OH-Pregnenolone (OHPREG), maximum tolerated concentration (MTC) filtered results only (AID 2283912; active = hit-call score of the fitted dose curve at least 0.9, where 1 is the maximum; inactive = score below 0.9)
Settings: actives raise or lower the signal
Procedure, shortened: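 Readout is HPLC-MS/MS quantification of 17alpha-hydroxypregnenolone released by forskolin-stimulated H295R cells over 48 h of chemical exposure, DMSO as baseline.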
In the case of Oc1c(Cl)c(Cl)c(Cl)c(Cl)c1Cl, the outcome is reported as “inactive”. In the case of CCCCCCCCOC(=O)c1ccccc1C(=O)OCCCCCCCC, the outcome is reported as “inactive”. With O=C(O)C(F)(F)C(F)(F)C(F)(F)C(F)(F)C(F)(F)C(F)(F)C(F)(F)C(F)(F)C(F)(F)F the outcome was “inactive”. In the case of CCCCCCOC(=O)c1ccccc1C(=O)OCCCCCC, the outcome is reported as “inactive”.

Read-out: not listed separately
Assay: CEETOX_H295R_OHPROG_noMTC: CeeTox H295R High-throughput Steroidogenesis Assay for OH-Progesterone (OHPROG), maximum tolerated concentration (MTC) filtered results only (AID 2283914; active = hit-call score of the fitted dose curve at least 0.9, where 1 is the maximum; inactive = score below 0.9)
Settings: actives raise or lower the signal
Procedure, shortened: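 Analysis uses all tested concentrations, without maximum-tolerated-concentration screening by MTT. H295R cells, forskolin-primed (10 uM, 48 h), receive chemical for 48 h; hormone in medium measured by HPLC-MS/MS, with bidirectional curve fitting against DMSO.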
In the case of Oc1c(Cl)c(Cl)c(Cl)c(Cl)c1Cl, the outcome is reported as “inactive”. In the case of CCCCCCCCOC(=O)c1ccccc1C(=O)OCCCCCCCC, the outcome is reported as “inactive”. In the case of O=C(O)C(F)(F)C(F)(F)C(F)(F)C(F)(F)C(F)(F)C(F)(F)C(F)(F)C(F)(F)C(F)(F)F, the outcome is reported as “inactive”. For CCCCCCOC(=O)c1ccccc1C(=O)OCCCCCC, the outcome was “inactive”.

Read-out: not listed separately
Assay: CEETOX_H295R_CORTISOL_noMTC: CeeTox H295R High-throughput Steroidogenesis Assay for Cortisol, maximum tolerated concentration (MTC) filtered results only (AID 2283916; active = hit-call score of the fitted dose curve at least 0.9, where 1 is the maximum; inactive = score below 0.9)
Settings: actives raise or lower the signal
Procedure, shortened: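 H295R adrenal cells were pre-stimulated 48 h with 10 uM forskolin, then exposed 48 h to test chemical in 0.1% DMSO. Medium cortisol was measured by MTBE extraction and HPLC-MS/MS; bidirectional fit versus DMSO, concentrations not MTC-filtered.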
For Oc1c(Cl)c(Cl)c(Cl)c(Cl)c1Cl, the outcome was “inactive”. With O=C(O)C(F)(F)C(F)(F)C(F)(F)C(F)(F)C(F)(F)C(F)(F)C(F)(F)C(F)(F)C(F)(F)F the outcome was “inactive”. In the case of CCCCCCOC(=O)c1ccccc1C(=O)OCCCCCC, the outcome is reported as “inactive”.

Read-out: not listed separately
Assay: CEETOX_H295R_CORTIC_noMTC: CeeTox H295R High-throughput Steroidogenesis Assay for Corticosterone (CORTIC), maximum tolerated concentration (MTC) filtered results only (AID 2283917; active = hit-call score of the fitted dose curve at least 0.9, where 1 is the maximum; inactive = score below 0.9)
Settings: actives raise or lower the signal
Procedure, shortened: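 Forskolin-stimulated (10 uM, 48 h) H295R cells are dosed 48 h with chemical in DMSO (0.1% final); corticosterone change is quantified by HPLC-MS/MS and fitted bidirectionally against DMSO, unfiltered for MTT-derived MTC.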
With Oc1c(Cl)c(Cl)c(Cl)c(Cl)c1Cl the outcome was “inactive”. In the case of O=C(O)C(F)(F)C(F)(F)C(F)(F)C(F)(F)C(F)(F)C(F)(F)C(F)(F)C(F)(F)C(F)(F)F, the outcome is reported as “inactive”. For CCCCCCOC(=O)c1ccccc1C(=O)OCCCCCC, the outcome was “inactive”.

Read-out: not listed separately
Assay: CEETOX_H295R_DOC_noMTC: CeeTox H295R High-throughput Steroidogenesis Assay for DOC, maximum tolerated concentration (MTC) filtered results only (AID 2283918; active = hit-call score of the fitted dose curve at least 0.9, where 1 is the maximum; inactive = score below 0.9)
Settings: actives raise or lower the signal
Procedure, shortened: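 H295R cells prestimulated 48 h with 10 uM forskolin, then exposed 48 h to test chemical (0.1% DMSO final). Medium 11-deoxycorticosterone extracted with MTBE, quantified by HPLC-MS/MS; bidirectional fit versus DMSO, concentrations not MTC-filtered.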
For Oc1c(Cl)c(Cl)c(Cl)c(Cl)c1Cl, the outcome was “inactive”. In the case of O=C(O)C(F)(F)C(F)(F)C(F)(F)C(F)(F)C(F)(F)C(F)(F)C(F)(F)C(F)(F)C(F)(F)F, the outcome is reported as “inactive”. For CCCCCCOC(=O)c1ccccc1C(=O)OCCCCCC, the outcome was “inactive”.

Read-out: not listed separately
Assay: CEETOX_H295R_PROG_noMTC: CeeTox H295R High-throughput Steroidogenesis Assay for Progesterone (PROG), maximum tolerated concentration (MTC) filtered results only (AID 2283920; active = hit-call score of the fitted dose curve at least 0.9, where 1 is the maximum; inactive = score below 0.9)
Settings: actives raise or lower the signal
Procedure, shortened: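 Progesterone synthesis in the human adrenal line H295R is measured by HPLC-MS/MS after 48 h chemical exposure following 48 h forskolin (10 uM) stimulation. Activity in either direction is fitted relative to DMSO.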
For Oc1c(Cl)c(Cl)c(Cl)c(Cl)c1Cl, the outcome was “inactive”. With CCCCCCCCOC(=O)c1ccccc1C(=O)OCCCCCCCC the outcome was “inactive”. In the case of O=C(O)C(F)(F)C(F)(F)C(F)(F)C(F)(F)C(F)(F)C(F)(F)C(F)(F)C(F)(F)C(F)(F)F, the outcome is reported as “inactive”.

Target: PGR (gene 5241) (UniProt P06401)
Sequence (P06401 whole entry, looked up): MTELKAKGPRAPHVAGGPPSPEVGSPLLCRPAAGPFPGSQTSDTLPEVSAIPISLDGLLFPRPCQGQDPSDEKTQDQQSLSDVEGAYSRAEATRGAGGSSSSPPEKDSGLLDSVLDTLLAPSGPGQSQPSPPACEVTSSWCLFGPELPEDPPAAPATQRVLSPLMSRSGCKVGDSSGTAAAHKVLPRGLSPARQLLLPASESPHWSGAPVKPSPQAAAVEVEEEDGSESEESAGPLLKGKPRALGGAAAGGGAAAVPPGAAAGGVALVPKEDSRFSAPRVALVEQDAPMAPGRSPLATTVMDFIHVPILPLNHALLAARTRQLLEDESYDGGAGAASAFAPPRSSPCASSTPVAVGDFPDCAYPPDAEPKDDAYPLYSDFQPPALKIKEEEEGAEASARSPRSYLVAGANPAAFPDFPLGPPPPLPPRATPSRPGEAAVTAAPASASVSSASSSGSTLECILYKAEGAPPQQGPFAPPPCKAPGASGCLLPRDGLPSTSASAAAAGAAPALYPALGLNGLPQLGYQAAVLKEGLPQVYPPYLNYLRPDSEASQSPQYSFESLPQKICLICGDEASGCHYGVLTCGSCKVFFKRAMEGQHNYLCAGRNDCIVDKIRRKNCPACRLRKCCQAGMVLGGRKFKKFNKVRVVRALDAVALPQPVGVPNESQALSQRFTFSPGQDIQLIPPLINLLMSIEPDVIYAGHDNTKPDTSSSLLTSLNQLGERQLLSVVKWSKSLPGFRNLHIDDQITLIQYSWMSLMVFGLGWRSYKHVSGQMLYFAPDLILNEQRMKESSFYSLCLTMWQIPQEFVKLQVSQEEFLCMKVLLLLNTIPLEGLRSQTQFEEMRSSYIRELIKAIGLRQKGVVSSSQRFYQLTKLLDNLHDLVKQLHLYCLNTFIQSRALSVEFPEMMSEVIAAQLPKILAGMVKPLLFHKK
Assay: TOX21_PR_BLA_Followup_Agonist_ratio: Tox21 HEK293 Progesterone Receptor (PR) Agonism Beta-lactamase Follow-Up Assay, Ratio (AID 2283933)
Settings: not given
Procedure, shortened: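 Cells were seeded and held 6 hr before compound addition, exposed for 16 hr at 37C, then given FRET substrate for 2 hr at room temperature. Agonism was scored from the blue/green substrate cleavage ratio against DMSO controls.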
In the case of CC(C)(O)C(=O)Nc1ccc([N+](=O)[O-])c(C(F)(F)F)c1, the outcome is reported as “inactive”. For N#Cc1ccc(N(CC(N)=O)CC(F)(F)F)cc1C(F)(F)F, the outcome was “inactive”. With CCC(=O)O[C@H]1CC[C@H]2[C@@H]3CCC4=CC(=O)CC[C@]4(C)[C@H]3CC[C@]12C the AC50 was 12 µM (active).

Target: PGR (gene 5241) (UniProt P06401)
Assay: TOX21_PR_BLA_Followup_Antagonist_ratio: Tox21 HEK293 Progesterone Receptor (PR) Antagonism Beta-lactamase Follow-Up Assay, Ratio (AID 2283934);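 also: PR-UAS-bla HEK293T cells stimulated with 1 nM R5020 agonist for 16 hr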
Settings: not given
Procedure, shortened: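 Cells are plated, rested 6 hr, then dosed with test compound in DMSO and challenged with 1 nM promegestone. After 16 hr incubation, substrate loading for 2 h at room temperature precedes fluorescence reading; viability is measured in the same wells.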
With C[C@]12CCC(=O)C=C1CC[C@@H]1[C@@H]2CC[C@@]2(C)[C@H]1CC[C@]2(C)O the outcome was “inactive”. For ClC(Cl)=C(c1ccc(Cl)cc1)c1ccc(Cl)cc1, the AC50 was 24.9 µM (active). In the case of CCCCCCCCCc1ccc(O)cc1, the AC50 is reported as 68.3 µM (active). For C[C@]12CCC(=O)C=C1CC[C@@H]1[C@@H]2CC[C@]2(C)C(=O)CC[C@@H]12, the AC50 was 9.75 µM (active). In the case of ClC1=C(Cl)[C@]2(Cl)[C@@H]3[C@@H]4C[C@@H]([C@H]5O[C@@H]45)[C@@H]3[C@@]1(Cl)C2(Cl)Cl, the AC50 is reported as 20.3 µM (active). With Oc1ccc(C(c2ccc(O)cc2)(C(F)(F)F)C(F)(F)F)cc1 the AC50 was 53.5 µM (active). In the case of N#Cc1ccc(N(CC(N)=O)CC(F)(F)F)cc1C(F)(F)F, the AC50 is reported as 46.1 µM (active). In the case of CCC(=O)O[C@H]1CC[C@H]2[C@@H]3CCC4=CC(=O)CC[C@]4(C)[C@H]3CC[C@]12C, the outcome is reported as “inactive”. For CC(C)(c1ccccc1)c1ccc(O)cc1, the AC50 was 32.7 µM (active). In the case of Clc1ccc(C(c2ccccc2Cl)C(Cl)(Cl)Cl)cc1 (centres undefined), the AC50 is reported as 12.7 µM (active).
